RORgamma inh: qHTS for inhibitors of ROR gamma transcriptional activity. AID 2551, 2010. Drosophila S2 Gal4-RORgamma UAS-luciferase reporter, 20 h. Potency, µM (highest dose often 53.6 µM), without a hit: at the highest dose activity change, negative = inhibition, usual class: inhibitors. hit rate 5.4% among 310,000; further: potency means the concentration at half of the fitted maximal effect; on the % scale 0 is the no-effect control and ±100 the full control effect; nearly all actives have a fitted effect of over 60% in size
Target sequence (P51450 whole entry, looked up, the tested form may be a part): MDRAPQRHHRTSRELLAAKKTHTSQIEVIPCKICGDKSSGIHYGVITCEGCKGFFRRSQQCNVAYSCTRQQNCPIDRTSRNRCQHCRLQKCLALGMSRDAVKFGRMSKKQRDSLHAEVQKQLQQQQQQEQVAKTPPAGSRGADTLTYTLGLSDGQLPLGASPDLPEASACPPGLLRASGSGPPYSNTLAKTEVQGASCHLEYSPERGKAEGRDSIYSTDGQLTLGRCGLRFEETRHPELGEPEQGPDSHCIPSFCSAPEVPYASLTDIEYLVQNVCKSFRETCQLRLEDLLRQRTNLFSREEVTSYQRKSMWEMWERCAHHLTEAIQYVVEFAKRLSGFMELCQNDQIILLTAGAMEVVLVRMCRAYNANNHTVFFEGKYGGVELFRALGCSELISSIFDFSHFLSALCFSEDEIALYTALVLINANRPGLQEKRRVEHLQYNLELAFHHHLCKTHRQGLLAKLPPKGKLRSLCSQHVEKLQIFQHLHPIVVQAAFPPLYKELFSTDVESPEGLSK
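Compounds are pin-transferred onto Drosophila Schneider cells expressing a copper-inducible Gal4–ROR gamma transactivation domain fusion. After 1 hr, copper sulfate is added to 700 uM final; luciferase is read 20 hr later.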
BRCA1 expr act: qHTS Assay to Identify Small Molecule Activators of BRCA1 Expression; Potency, µM (titrated, usually from 46.1 µM), for the others: at the top dose activation, hits mostly activators; hit rate 1.1% among 380,000; AID 624202, 2012; MCF7-BRCA1-FFLuc reporter, luminescence, 48 h; response scale: scaled: vehicle 0%, 10 µM genistein 100%; further: potency means the concentration at half of the fitted maximal effect; nearly all actives have a fitted effect of over 80% in size
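MCF7-BRCA1-FFLuc, 2000 cells/well; 2 h attach, 37 °C/5% CO2; compound 48 h; luciferase substrate 15 min; luminescence end-point. Norm. to genistein 10 microM max activation and DMSO; concentration-response curves fitted.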
Giardia killer: Small Molecules that selectively kill Giardia lamblia: qHTS; hit rate 0.15% among 340,000; Giardia lamblia trophozoite viability; activity change, % at 7.66 µM, hits read low; AID 540267, 2011; in the data active means activity change below about -80%; inconclusive means between about -30% and that limit;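 further: parasites exposed to compound for two days anaerobically before the ATP read; on the % scale 0 is the no-effect control and ±100 the full control effect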
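Luminescent ATP signal served as the viability read-out, measured 15-30 min after adding ATP detection reagent to trophozoites that had been incubated with compounds for 48 hrs at 37 deg C anaerobically at 100 cells/well.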
p53 reactivator: qHTS assay for re-activators of p53 using a Luc reporter; H1299 p53-A138V BP100-luciferase reporter, luminescence, 24 h; Potency, µM (series often up to 92.2 µM), for the others: at the top dose activity change, positive = activation, most hits filed as activators; hit rate 0.063% among 320,000; further: potency means the concentration at half of the fitted maximal effect; % of control where 0% means no effect; nearly all actives have a fitted effect of over 45% in size
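p53-null H1299 cells stably carrying temperature-sensitive p53-A138V and a BP100-luciferase reporter were pinned with compounds (4-point, 1:5 series) and held 24 hrs at 37 deg C. Luminescence was read 10 min after detection reagent.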
Gal4-VP16 FLuc: VP16 counterscreen qHTS for inhibitors of ROR gamma transcriptional activity; hit rate 3.5% among 310,000; AID 2546, 2010; Potency, µM (series often up to 53.6 µM), without a hit: top-dose activity, negative = inhibition, most hits filed as inhibitors; Drosophila S2 Gal4-VP16 UAS-luciferase, luminescence, 20 h;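 further: Gal4-VP16 expression switched on by copper sulfate through the metallothionein promoter; potency means the concentration at half of the fitted maximal effect; on the % scale 0 is the no-effect control and ±100 the full control effect; nearly all actives have a fitted effect of over 50% in size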
ELG1 repair inh: qHTS screen for small molecules that inhibit ELG1-dependent DNA repair in human embryonic kidney (HEK293T) cells expressing luciferase-tagged ELG1 | Potency, µM (top dose mostly 46.1 µM), for inactives: at the top dose activity change, negative = inhibition, actives largely listed as inhibitors | HEK293T ELG1-luciferase reporter, luminescence, 16 h; DNA damage induced by 5-fluorouridine | hit rate 2.3% among 330,000; further: potency means the concentration at half of the fitted maximal effect; on the % scale 0 is the no-effect control and ±100 the full control effect; nearly all actives have a fitted effect of over 55% in size
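Reporter activity after DNA damage by 5-fluorouridine is monitored. Compound-treated cells incubate 16 hr at 37 °C, then ONE-Glo is added for 30 min before luminescence reading.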
Active calls of the source: *; ? = inconclusive; / = not tested or not shown; [ ] = remark or other dose. Most compounds without a hit are left out; they make up all but 7.6% or so of the library. Unless noted, the call rests on the fitted dose curve; in most records, active means well fitted curve in the direction sought with a large enough effect; inconclusive means small, poorly fitted or top-dose-only effect, or another doubt; inactive means no such curve, though single readings can be large; an effect the other way counts as inactive or inconclusive.

SMILES	RORgamma inh	BRCA1 expr act	Giardia killer	p53 reactivator	Gal4-VP16 FLuc	ELG1 repair inh
C/C(=N\NC(=O)c1ccc(O)cc1)c1cccc(NC(=O)c2ccc(Cl)cc2)c1	/	5.6µM*	10	/	/	/
CCC(=O)N1CCc2cc(Br)cc(S(=O)(=O)NCCN3CCCCC3CC)c21 (configuration not stated)	-20%	9%	-9	?	1%	6%
O=C(NNC(=S)NC(=O)c1ccccc1)c1ccc(O)cc1	?	-1%	-8	12%	?	0%
COc1ccc(CCCC(=O)N/N=C/c2cccc(OC)c2O)cc1C	0.22µM*	-76%	7	?	0.13µM*	-5%
C=CC[C@@H](CC(=O)N[C@H](CO)Cc1ccccc1)C(=O)N[C@H](COC(=O)[C@@H](CC=C)Cc1ccc(F)cc1)Cc1c[nH]c2ccccc12	/	-90%	-24	2%	/	21µM*
CCOc1ccc2nc(NC(=O)CSc3ccccc3)sc2c1	33%	18%	2	14%	-1%	6%
COC(=O)c1ccc(-c2noc(CN(C)CCC3CCCCO3)n2)cc1 (configuration not stated)	5.6µM*	2%	0	-12%	5.6µM*	?
O=C(c1cc(C(=O)NCCc2ccccc2)c(=O)n(CCc2ccccc2)c1)c1cc(Cl)ccc1O	?	-86%	-10	0%	14µM*	23µM*
COCc1nnc(NC(=O)c2cc3ccccc3o2)s1	-5%	6.3µM*	-10	25%	-9%	?
CCOC(=O)c1oc2ccc3c(c2c1C)C(=O)CC1(CCN(C(=O)OCC)CC1)O3	1%	-44%	4	17%	-2%	21µM*
Cc1ccc(Nc2nc(NCc3ccco3)c3ccccc3n2)cc1	?	-54%	2	1%	-13%[10 µM]	?
O=C(c1ccc([N+](=O)[O-])o1)N1CCCCCC1	/	-19%	-91*	?	/	5%
O=C(Nc1ccc(NC(=O)C2CC2)nc1)c1ccco1	?	0%	-3	27%	1%	?
CCN(C(=O)c1cnc(NC(C)C)cc1C(F)(F)F)c1ccc(Cl)cc1	20%	-33%	-2	-3%	4%	18µM*
CC(C)Cn1c(SCC(=O)N2CCc3ccccc3C2)nc(O)cc1=O	/	6%	1	-2%	/	4%
CC(=O)c1ccc(S(=O)(=O)Nc2ccc(-c3ccc4nnc(C)n4n3)cc2)cc1	-32%	-6%	4	-2%	-19%	?
CCOc1c(Cl)cc(/C=C/C(=O)N(CC)CC(=O)Nc2ccc(NC(C)=O)cc2)cc1OC	/	-51%	-6	-1%	/	15µM*
CCn1nnnc1NC(=O)c1cc(OC)c(OC)c(OC)c1	15%	-16%	13	-1%	2%	-9%
O=C(Nc1nccs1)C1Cc2ccccc2CN1S(=O)(=O)c1ccc(F)cc1 (configuration not stated)	?	-6%	-13	?	-11%	?
CS(=O)(=O)/C(C#N)=C\c1cnc(S(=O)(=O)c2ccccc2)s1	10µM*	/	/	-17%	7.9µM*	24%
CCc1nc2ccc(C(=O)Nc3ccc4c(c3)OCO4)cc2nc1CC	26%	54%	5	5%	-13%[10 µM]	0%
c1ccc(COc2ccc(CNCc3cccs3)cc2)cc1	?	29%	7	6%	16µM*	12%
COCCn1c(SCC(=O)c2[nH]c(C)c(C(C)=O)c2C)nc2ccccc21	13%	-59%	-5	2%	13%	26µM*

Screening results deposited in PubChem by National Center for Advancing Translational Sciences (NCATS).
